Rows were chosen to be rich in hits. Some 11% of all compounds tested hit in one or more screens of this group.
VP16 counter: VP16 counterscreen qHTS for inhibitors of ROR gamma transcriptional activity. Drosophila S2 Gal4-VP16 UAS-luciferase, luminescence, 20 h. Potency, µM (titrated, usually from 53.6 µM), inactives show at the highest dose activity, negative = inhibition, usual class: inhibitors. hit rate 3.5% among 310,000;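 further: Gal4-VP16 expression switched on by copper sulfate through the metallothionein promoter; potency means the concentration at half of the fitted maximal effect; on the % scale 0 is the no-effect control and ±100 the full control effect; nearly all actives have a fitted effect of over 50% in size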
IL1B secr inh: qHTS for Inhibitors of Inflammasome Signaling: IL-1-beta AlphaLISA Primary Screen | THP-1 LPS/ATP IL-1B secretion, AlphaLISA, 16 h; hits give low values | activity change, % at 57.5 µM | hit rate 4.7% among 360,000; in the data active means activity change below about -50%; inconclusive means mostly about -30% to -49%; further: on the % scale 0 is the no-effect control and ±100 the full control effect
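Secreted IL-1B measured by AlphaLISA bead assay after 16 h compound exposure of THP-1 cells; compounds (final up to 57.5 uM) added 1 h before LPS (250 ng/mL) and ATP (1.25 mM) stimulation; lower signal means less secretion.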
SW480 rerep: A quantitative high throughput screen for small molecules that induce DNA re-replication in SW480 colon adenocarcinoma cells; SW480 DNA re-replication, Hoechst DNA content imaging, 48 h; Potency, µM (highest dose often 46.1 µM), without a hit: at the top dose re-replication activation, most hits filed as activators; AID 624297, 2012; hit rate 1.8% among 340,000; further: potency means the concentration at half of the fitted maximal effect; % of control where 0% means no effect; nearly all actives have a fitted effect of over 55% in size
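Readout is total intensity of Hoechst-stained nuclei, excited at 405 nm and collected at 500-530 nm. Compound treatment lasted 48 hr at 37 C in 5% CO2 before staining.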
RORgamma inh: qHTS for inhibitors of ROR gamma transcriptional activity; Nuclear receptor ROR-gamma (Mus musculus), P51450; Drosophila S2 Gal4-RORgamma UAS-luciferase reporter, 20 h; Potency, µM (top dose mostly 53.6 µM), for the others: top-dose activity change, negative = inhibition, usual class: inhibitors; hit rate 5.4% among 310,000; AID 2551, 2010; further: potency means the concentration at half of the fitted maximal effect; on the % scale 0 is the no-effect control and ±100 the full control effect; nearly all actives have a fitted effect of over 60% in size
Target sequence (P51450 whole entry, looked up, the tested form may be a part): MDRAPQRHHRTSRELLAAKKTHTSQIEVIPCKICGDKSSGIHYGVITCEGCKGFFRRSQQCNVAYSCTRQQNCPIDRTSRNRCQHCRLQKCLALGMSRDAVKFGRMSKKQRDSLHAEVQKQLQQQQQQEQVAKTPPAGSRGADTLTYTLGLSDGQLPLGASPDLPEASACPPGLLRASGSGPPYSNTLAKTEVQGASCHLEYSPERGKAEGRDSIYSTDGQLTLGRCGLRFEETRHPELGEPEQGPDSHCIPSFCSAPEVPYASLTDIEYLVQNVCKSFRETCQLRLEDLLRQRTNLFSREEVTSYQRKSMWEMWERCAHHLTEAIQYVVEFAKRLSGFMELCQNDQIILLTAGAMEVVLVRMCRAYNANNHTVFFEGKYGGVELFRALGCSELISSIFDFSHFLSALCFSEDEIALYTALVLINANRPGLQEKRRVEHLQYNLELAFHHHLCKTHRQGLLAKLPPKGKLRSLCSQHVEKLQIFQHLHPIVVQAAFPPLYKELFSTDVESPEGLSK
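Drosophila S2 cells stably expressing Gal4-DBD/mouse RORγ fusion under metallothionein promoter plus UAS-luciferase; compound 1 h, then 700 uM CuSO4 induction for 20 h at ambient temperature; inhibition read as reduced luminescence.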
MCF10A rereplic: A quantitative high throughput screen for small molecules that induce DNA re-replication in MCF 10a normal breast cells. MCF 10A DNA re-replication, Hoechst nuclear intensity, 48 h. Potency, µM (series often up to 46.1 µM), for inactives: at the top dose activity, positive = re-replication, hits mostly activators. hit rate 2.9% among 350,000; further: potency means the concentration at half of the fitted maximal effect; % of control where 0% means no effect; nearly all actives have a fitted effect of over 50% in size
Starred values were filed as active, the others as inactive; [ ] = remark or other dose. Unless noted, the call rests on the fitted dose curve; in most records, active means well fitted curve in the direction sought with a large enough effect; inconclusive means small, poorly fitted or top-dose-only effect, or another doubt; inactive means no such curve, though single readings can be large; an effect the other way counts as inactive or inconclusive.

Screening COc1ccc2[nH]cc(/C=C/C(=O)c3ccccc3)c2c1 returned VP16 counter 2.4%, IL1B secr inh -103.5*, SW480 rerep inconclusive, RORgamma inh 24.5% and MCF10A rereplic inconclusive.
CCCN(C)C1CN(Cc2cn(Cc3cc(C)cc(C)c3)nn2)S(=O)(=O)C1 (centres undefined) was read as IL1B secr inh 45.8.
`COC(=O)C(C(=O)OC)c1ccccc1CNS(=O)(=O)c1ccc(C)cc1` gave IL1B secr inh 11.7.
CCOc1ccc(C(=O)CC(Sc2ccc(C)cc2)C(=O)O)cc1 (centres undefined) was read as VP16 counter inconclusive, IL1B secr inh inconclusive, SW480 rerep inconclusive, RORgamma inh 4.47µM* and MCF10A rereplic inconclusive.
`COc1ccc2cc(S(=O)(=O)c3ccccc3)c(=O)oc2c1` gave VP16 counter 0.1%, IL1B secr inh inconclusive, SW480 rerep inconclusive, RORgamma inh 16.3% and MCF10A rereplic inconclusive.
`O=C(CCc1ccccc1)NNC(=S)Nc1ccc(F)cc1` gave VP16 counter inconclusive, IL1B secr inh 9.2, SW480 rerep -2.1%, RORgamma inh 3.55µM* and MCF10A rereplic -0.4%.
CC1=C(C)CC(c2ccccc2)C(C(=O)c2ccccc2O)C1 (centres undefined) was read as VP16 counter 6.7%[10 µM] and RORgamma inh 18.1%[10 µM].
For CCC1(C)Cc2c(sc(NC(=S)NC(=O)c3ccccc3)c2C#N)CO1 (centres undefined) the results were VP16 counter inconclusive, IL1B secr inh 9.1, SW480 rerep -2.3%, RORgamma inh inconclusive and MCF10A rereplic 0.2%.
O=C(NCCSc1ccc(Cl)cc1)c1ccco1 was read as VP16 counter 4.2%, IL1B secr inh 0.0, SW480 rerep -2.7%, RORgamma inh inconclusive and MCF10A rereplic 6.8%.
For CCOc1ccc(CCN2C(=S)N([C@@H](CC(C)C)CN3CCCC3CN3C(=S)NC[C@@H]3Cc3ccc(O)cc3)C[C@@H]2CC(C)C)cc1 (some centres undefined) the results were IL1B secr inh inconclusive, SW480 rerep -2.5% and MCF10A rereplic 14.2%.
Screening O=C(O)CCCCCN1C(=O)/C(=C/c2ccncc2)SC1=S returned VP16 counter 10µM*, IL1B secr inh -97.5*, SW480 rerep inconclusive, RORgamma inh 11.2µM* and MCF10A rereplic inconclusive.
Screening COc1cccc(CC(=O)N2CCC(CCC(=O)Nc3cccc(OC)c3)CC2)c1 returned VP16 counter -13.3%, IL1B secr inh -13.5, SW480 rerep -0.6%, RORgamma inh 13.3% and MCF10A rereplic 3.0%.
C(=N\Nc1nc2ccccc2[nH]1)/c1cccc2nccnc12 was read as VP16 counter 5.62µM*, SW480 rerep 22.2%, RORgamma inh 1µM* and MCF10A rereplic inconclusive.
CC12CCC(C(=O)Nc3cccc(NC(=O)C45CCC(C)(C(=O)O4)C5(C)C)n3)(OC1=O)C2(C)C was read as VP16 counter 3.8%, IL1B secr inh 17.8, SW480 rerep -0.4%, RORgamma inh -0.3% and MCF10A rereplic -2.5%.
COc1cccc(C2CN(c3ccc(F)cc3F)N=C2c2cccs2)c1OC (centres undefined) was read as VP16 counter 0.8%, IL1B secr inh 14.1, SW480 rerep 4.11µM*, RORgamma inh 4.3% and MCF10A rereplic inconclusive.
For CCOC(=O)C1(Nc2nccs2)Sc2ccccc2NC1=O (centres undefined) the results were VP16 counter -4.6%, IL1B secr inh -0.7, SW480 rerep 14.6µM*, RORgamma inh 0.4% and MCF10A rereplic 13µM*.
`COc1ccc([C@@H]2C[C@H]3[C@@H](CN2S(=O)(=O)c2ccccc2)C(=O)C[C@@H](c2ccccc2F)N3S(=O)(=O)c2ccc(C)cc2)cc1` gave IL1B secr inh 16.3.
CC(C)(c1ccccc1)c1ccc(OCc2ccc(C(=O)O)o2)cc1 was read as IL1B secr inh 5.1, SW480 rerep -5.7% and MCF10A rereplic inconclusive.
For CC(C)CCN1C(N(C)C)=NC[C@@H]1C the results were IL1B secr inh -14.6, SW480 rerep 0.7% and MCF10A rereplic 0.1%.
For Nc1ccc(O)c(-c2nc3ccccc3s2)c1 the results were VP16 counter -17.2%, IL1B secr inh -6.7, SW480 rerep 2.5%, RORgamma inh inconclusive and MCF10A rereplic inconclusive.
`COCC(=O)Nc1ncc(S(=O)(=O)c2ccc([N+](=O)[O-])cc2)s1` gave VP16 counter 8.5%, IL1B secr inh 12.8, SW480 rerep -5.9%, RORgamma inh -34.0% and MCF10A rereplic 9.0%.
COc1ccc(OC)c(NC(=O)CSc2ncnc3sc(C)cc23)c1 was read as IL1B secr inh -10.1, SW480 rerep inconclusive and MCF10A rereplic -8.9%.
`O=C(Nc1nc(-c2ccc(Cl)cc2)cs1)C1CCCO1` (centres undefined) gave VP16 counter -1.6%, IL1B secr inh -69.5*, SW480 rerep -67.1%, RORgamma inh 35.2% and MCF10A rereplic -3.3%.
`COc1ccc(CN2C(=O)c3cccc4cccc(c34)C2=O)cc1` gave VP16 counter -17.5%, IL1B secr inh 22.1, SW480 rerep 18.4µM*, RORgamma inh 22.2% and MCF10A rereplic -4.3%.
Cc1oc(-c2cccc(Cl)c2)nc1CN1CCC(C(=O)N2CCN(c3ccccc3F)CC2)CC1 was read as VP16 counter -1.7%, IL1B secr inh -56.2*, SW480 rerep 22.6%, RORgamma inh -2.3% and MCF10A rereplic 19.7%.
For CC(C)(C)c1ccc(C(=O)Nc2nnc(SCC(=O)NCC3CCCO3)s2)cc1 (centres undefined) the results were VP16 counter 7.08µM*, IL1B secr inh 20.6, SW480 rerep 0.9%, RORgamma inh inconclusive and MCF10A rereplic 11.3%.
Oc1ccccc1-c1nc(NCc2ccccc2)c2ccccc2n1 was read as VP16 counter -3.5%, IL1B secr inh -10.3, SW480 rerep 14.0%, RORgamma inh -25.9% and MCF10A rereplic inconclusive.
Screening COc1ccc(CNCCC(c2ccc(F)cc2)c2ccc(OC(C)C)cc2)cc1OC (centres undefined) returned VP16 counter inconclusive, IL1B secr inh -96.0*, SW480 rerep inconclusive, RORgamma inh inconclusive and MCF10A rereplic inconclusive.
CCCCCN(C(=O)CCC(=O)OCc1ccc(Cl)cc1Cl)c1c(N)n(CCCC)c(=O)[nH]c1=O was read as IL1B secr inh -65.8*, SW480 rerep -90.9% and MCF10A rereplic -1.0%.
Screening O=C1NC[C@H](c2ccccc2)OC(=O)[C@@H](Cc2ccc(F)cc2)C/C=C\C[C@H]1CC(=O)N(CCO)Cc1ccccc1 returned IL1B secr inh 0.0, SW480 rerep inconclusive and MCF10A rereplic 573.0%.
